Results from PubChem BioAssay (NCI).
About 83,000 compounds went through this panel and 20% of them were active in at least one assay; those are over-represented in the sample as a whole.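 Each cell line was grown in a 96-well plate and treated with one concentration of compound for 48 hours. Values below 10 were considered active.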 Active and inactive are the calls of the source.

What was measured:
Test in all cases: NCI-60 one-dose screen, 48 h (100 = growth as untreated, 0 = no growth, -100 = all killed)
Conditions in all cases: 10 µM unless noted
HCT-15 colon = system: HCT-15 colon
HT29 colon = system: HT29 colon
SNB-75 CNS = system: SNB-75 CNS
SNB-19 CNS = system: SNB-19 CNS
U251 CNS = system: U251 CNS
PC-3 prostate = system: PC-3 prostate
SK-MEL-5 melanoma = system: SK-MEL-5 melanoma
UACC-62 melanoma = system: UACC-62 melanoma
SK-MEL-28 melanoma = system: SK-MEL-28 melanoma
SK-MEL-2 melanoma = system: SK-MEL-2 melanoma
EKVX NSCLC = system: EKVX NSCLC
SN12C renal = system: SN12C renal
UO-31 renal = system: UO-31 renal
TK-10 renal = system: TK-10 renal
ACHN renal = system: ACHN renal
CAKI-1 renal = system: CAKI-1 renal
A498 renal = system: A498 renal
CCRF-CEM leukemia = system: CCRF-CEM leukemia
MOLT-4 leukemia = system: MOLT-4 leukemia

Measured: growth

NC1=NN=C2N(N)C(=O)c3cnn(-c4ccccc4)c3N2c2nc(-c3ccccc3)cc(-c3ccccc3)c21
inactive: HCT-15 colon 99.8% | HT29 colon 102% | SNB-75 CNS 86.2% | SNB-19 CNS 93.5% | U251 CNS 96.3% | PC-3 prostate 90.5% | SK-MEL-5 melanoma 94% | UACC-62 melanoma 82.9% | SK-MEL-28 melanoma 118% | SK-MEL-2 melanoma 104% | EKVX NSCLC 96.7% | SN12C renal 97% | UO-31 renal 78.3% | TK-10 renal 116% | ACHN renal 101% | CAKI-1 renal 86.8% | A498 renal 114% | CCRF-CEM leukemia 96.7% | MOLT-4 leukemia 91.6%

c1csc(-c2nc(-c3cc4ccccc4c(N4CCOCC4)n3)cs2)c1
inactive: HCT-15 colon 90.4% | HT29 colon 97.1% | SNB-75 CNS 81.5% | SNB-19 CNS 87.1% | U251 CNS 82.2% | PC-3 prostate 93.4% | SK-MEL-5 melanoma 54.5% | UACC-62 melanoma 28.9% | SK-MEL-28 melanoma 55.2% | SK-MEL-2 melanoma 47.4% | EKVX NSCLC 87.9% | SN12C renal 92.4% | UO-31 renal 71.3% | TK-10 renal 123% | ACHN renal 85.2% | CAKI-1 renal 84.5% | A498 renal 86.2% | CCRF-CEM leukemia 107% | MOLT-4 leukemia 92.1%

Cc1ccc(S(=O)(=O)Nc2ccc(-c3cc(-c4cccc(F)c4)c(C#N)c(N)n3)cc2)cc1
inactive: SNB-19 CNS 51.4% | U251 CNS 22.6% | PC-3 prostate 18.6% | SK-MEL-5 melanoma 28.4% | SK-MEL-2 melanoma 17.1% | EKVX NSCLC 51.6% | SN12C renal 11.5% | CAKI-1 renal 10.9% | A498 renal 68.1%
active: HCT-15 colon -23.3% | HT29 colon -7.07% | SNB-75 CNS -11.7% | UACC-62 melanoma -6.88% | SK-MEL-28 melanoma -33.3% | UO-31 renal -88.2% | TK-10 renal -70.8% | ACHN renal -71.9% | CCRF-CEM leukemia 7.69% | MOLT-4 leukemia 9.77%

O=C1c2cccc3cccc(c23)C(=O)N1CC#Cc1ccc2c3c(cccc13)C(=O)N(CCN1CCNCC1)C2=O
active: CCRF-CEM leukemia 7.71% | MOLT-4 leukemia 6.74%
inactive: HCT-15 colon 61.7% | HT29 colon 23.5% | SNB-75 CNS 99.6% | SNB-19 CNS 86.2% | U251 CNS 56.4% | PC-3 prostate 85.5% | SK-MEL-5 melanoma 103% | UACC-62 melanoma 105% | SK-MEL-28 melanoma 13.5% | SK-MEL-2 melanoma 113% | EKVX NSCLC 104% | SN12C renal 97.2% | UO-31 renal 97.7% | TK-10 renal 141% | ACHN renal 74.4% | CAKI-1 renal 82.4% | A498 renal 112%

CN1CCN(CCOc2ccc(-c3cnc4c(-c5cccc(F)c5)cnn4c3)cc2)CC1
active: HCT-15 colon 2.6% | HT29 colon 4.57%
inactive: SNB-75 CNS 88.1% | SNB-19 CNS 83.9% | U251 CNS 46.6% | PC-3 prostate 51.2% | SK-MEL-5 melanoma 72% | UACC-62 melanoma 78.3% | SK-MEL-28 melanoma 92.1% | SK-MEL-2 melanoma 97.8% | EKVX NSCLC 76.3% | SN12C renal 60.6% | UO-31 renal 39.2% | TK-10 renal 102% | ACHN renal 70.2% | CAKI-1 renal 64.5% | A498 renal 45.2% | MOLT-4 leukemia 16.6%

COc1ccc(CCN2C(=O)C(C)(C)SC2=S)cc1OC
inactive: HCT-15 colon 101% | HT29 colon 105% | SNB-75 CNS 76.8% | SNB-19 CNS 96.4% | U251 CNS 100% | PC-3 prostate 98.4% | SK-MEL-5 melanoma 99.5% | UACC-62 melanoma 92.7% | SK-MEL-28 melanoma 102% | SK-MEL-2 melanoma 107% | EKVX NSCLC 94% | SN12C renal 96% | UO-31 renal 88.9% | TK-10 renal 96.3% | ACHN renal 104% | CAKI-1 renal 88.1% | A498 renal 99.3% | CCRF-CEM leukemia 92.3% | MOLT-4 leukemia 101%

O=C(O)c1cccc2c1Cc1cc([N+](=O)[O-])ccc1-2
inactive: HCT-15 colon 106% | HT29 colon 112% | SNB-75 CNS 83.5% | SNB-19 CNS 108% | U251 CNS 104% | PC-3 prostate 110% | SK-MEL-5 melanoma 105% | UACC-62 melanoma 102% | SK-MEL-28 melanoma 108% | SK-MEL-2 melanoma 102% | EKVX NSCLC 61.9% | SN12C renal 103% | UO-31 renal 103% | TK-10 renal 123% | ACHN renal 102% | CAKI-1 renal 89.5% | A498 renal 93.1% | MOLT-4 leukemia 94%

COc1ccc2c(c1)c1nc3cc(C)c(C)cc3nc1n2CCN(C)C
active: HCT-15 colon -80.3% | HT29 colon -1.79% | U251 CNS -85.8% | PC-3 prostate -14.4% | SK-MEL-28 melanoma 9.16% | UO-31 renal -24.1% | ACHN renal -11.4% | CAKI-1 renal 4.98% | CCRF-CEM leukemia 6.67% | MOLT-4 leukemia 0.921%
inactive: SNB-75 CNS 22.2% | SNB-19 CNS 13.6% | SK-MEL-5 melanoma 45.3% | UACC-62 melanoma 11% | SK-MEL-2 melanoma 26.4% | EKVX NSCLC 13.2% | SN12C renal 17% | TK-10 renal 39.3% | A498 renal 45%

Cc1nc([P+](c2ccccc2)(c2ccccc2)c2ccccc2)c(Sc2sc(-c3ccccc3)nc2[P+](c2ccccc2)(c2ccccc2)c2ccccc2)o1
active: HT29 colon 4.54% | SNB-75 CNS -3.87% | PC-3 prostate 3.44% | SK-MEL-5 melanoma -17.1% | SK-MEL-2 melanoma 3.95% | SN12C renal 7.4% | A498 renal -9.69%
inactive: HCT-15 colon 30.2% | SNB-19 CNS 16.2% | U251 CNS 14.3% | UACC-62 melanoma 19.2% | SK-MEL-28 melanoma 54.5% | EKVX NSCLC 14.8% | UO-31 renal 20.9% | TK-10 renal 38.7% | ACHN renal 17.3% | CAKI-1 renal 15.4% | CCRF-CEM leukemia 18.4% | MOLT-4 leukemia 13%

COc1cccc2c1C(=O)c1c(O)c3c(c(O)c1C2=O)C[C@@](O)(C(=O)CO)C[C@@H]3OC1C[C@H](N)[C@H](O)[C@H](C)O1 (stereo partly specified)
inactive: HCT-15 colon 18.4%
active: HT29 colon -13.1% | SNB-75 CNS -76.1% | SNB-19 CNS 8.7% | U251 CNS 2.94% | PC-3 prostate -2.52% | SK-MEL-5 melanoma -86.4% | UACC-62 melanoma -59% | SK-MEL-28 melanoma -30% | SK-MEL-2 melanoma -75.3% | EKVX NSCLC 1.39% | SN12C renal 6.88% | UO-31 renal -40.7% | TK-10 renal 5.67% | ACHN renal -11% | CAKI-1 renal 1.49% | A498 renal -75.1% | CCRF-CEM leukemia -25.7% | MOLT-4 leukemia -8.66%

COc1cc2nc(Cl)nc(Nc3cccc(C(=O)/C=C/c4ccccc4)c3)c2cc1OC
inactive: SNB-75 CNS 62.1% | SNB-19 CNS 32.9% | U251 CNS 21.4% | PC-3 prostate 49.2% | SK-MEL-5 melanoma 68.8% | UACC-62 melanoma 57.8% | SK-MEL-28 melanoma 56.4% | SK-MEL-2 melanoma 86.8% | EKVX NSCLC 81.5% | SN12C renal 59.5% | UO-31 renal 50.8% | TK-10 renal 143% | ACHN renal 13.7% | CAKI-1 renal 48.4% | A498 renal 90.6% | CCRF-CEM leukemia 28.9% | MOLT-4 leukemia 34.5%
active: HCT-15 colon -34.1% | HT29 colon 4.17%

CN(C)c1cccc2[nH]c(-c3[nH]ncc3Nc3ccnc(N)n3)nc12
active: HCT-15 colon -17.1% | HT29 colon 0.0531% | SNB-75 CNS -68.7% | SNB-19 CNS -3.76% | U251 CNS -50.1% | PC-3 prostate 5.95% | SK-MEL-5 melanoma -98.9% | UACC-62 melanoma -85.1% | SK-MEL-28 melanoma -57.3% | SK-MEL-2 melanoma -60.4% | EKVX NSCLC -17% | SN12C renal -7.45% | UO-31 renal -9.8% | TK-10 renal -30.1% | ACHN renal -1.92% | CAKI-1 renal -45.9% | A498 renal -79.4% | CCRF-CEM leukemia 1.73% | MOLT-4 leukemia 1.65%

COc1ccc(-c2c(-c3nc4ccc(N5CCOCC5)cc4[nH]3)[nH]c(C)c2C(C)=O)cc1
active: HCT-15 colon 3.79% | SNB-75 CNS 1.76% | TK-10 renal -4.3%
inactive: HT29 colon 20.8% | SNB-19 CNS 39.7% | U251 CNS 54.3% | PC-3 prostate 48.7% | SK-MEL-5 melanoma 22.2% | UACC-62 melanoma 15.7% | SK-MEL-28 melanoma 45.8% | SK-MEL-2 melanoma 77.1% | EKVX NSCLC 42.1% | SN12C renal 52.6% | UO-31 renal 13.8% | ACHN renal 34.2% | CAKI-1 renal 16.9% | A498 renal 27.2% | CCRF-CEM leukemia 43.4% | MOLT-4 leukemia 51.9%

CC[C@H](CC[C@@H](C)[C@H]1CC[C@H]2[C@@H]3/C(=C/c4cccnc4)C(=O)C4=CC(=O)CC[C@]4(C)[C@H]3CC[C@]12C)C(C)C
inactive: HCT-15 colon 78.9% | HT29 colon 81.4% | SNB-75 CNS 110% | SNB-19 CNS 88.6% | PC-3 prostate 66.7% | SK-MEL-5 melanoma 79.8% | UACC-62 melanoma 76.6% | SK-MEL-28 melanoma 75.7% | SK-MEL-2 melanoma 103% | EKVX NSCLC 99% | SN12C renal 86.3% | UO-31 renal 65.4% | TK-10 renal 112% | ACHN renal 93.9% | CAKI-1 renal 77.9% | A498 renal 98.3% | MOLT-4 leukemia 67.5%
active: U251 CNS 0.689%

CCN1CCN(C(=O)[C@]23CCC(C)(C)C[C@@H]2C2=CC[C@@H]4[C@@]5(C)C/C(=C/c6ccncc6)C(=O)C(C)(C)[C@@H]5CC[C@@]4(C)[C@]2(C)CC3)CC1
active: HCT-15 colon -63.9% | HT29 colon -39.8% | SNB-19 CNS -16.1% | U251 CNS -77.2% | PC-3 prostate -5% | SK-MEL-5 melanoma -98.8% | UACC-62 melanoma -86% | SK-MEL-28 melanoma -82.5% | SK-MEL-2 melanoma -30.8% | SN12C renal -70.1% | UO-31 renal -92.7% | ACHN renal 3.29% | A498 renal -22.6% | CCRF-CEM leukemia 3.73% | MOLT-4 leukemia -12.2%
inactive: SNB-75 CNS 25% | EKVX NSCLC 15.3% | TK-10 renal 32.3% | CAKI-1 renal 23.2%

C#Cc1cccc(NC(=O)C2CCCN(C(=O)CCl)C2)c1 (stereo unspecified)
active: SN12C renal 9.7% [8.25 µM] | UO-31 renal -56.7% [8.25 µM] | ACHN renal -96.3% [8.25 µM] | CCRF-CEM leukemia -25.9% [8.25 µM] | MOLT-4 leukemia -7.04% [8.25 µM]
inactive: HCT-15 colon 25.2% [8.25 µM] | HT29 colon 83.9% [8.25 µM] | SNB-75 CNS 91.9% [8.25 µM] | SNB-19 CNS 85.7% [8.25 µM] | U251 CNS 72% [8.25 µM] | PC-3 prostate 96.2% [8.25 µM] | SK-MEL-5 melanoma 19.4% [8.25 µM] | UACC-62 melanoma 44.2% [8.25 µM] | SK-MEL-28 melanoma 102% [8.25 µM] | SK-MEL-2 melanoma 75.7% [8.25 µM] | EKVX NSCLC 95.7% [8.25 µM] | TK-10 renal 98.9% [8.25 µM] | CAKI-1 renal 33.8% [8.25 µM] | A498 renal 99.2% [8.25 µM]
